In the supplement of paper PMC10849652:
The full data set covers some 7,900 targets. This sample favours those with a hit. About 0.6% of all pairs of compound and target were hits. Unmarked numbers belong to inactive results.

Tests used:
Experiment in all cases: log2 fold change, soluble protein after heating vs DMSO (PISA); higher = thermal stabilisation; K562 cells, 10 uM, 30 min; active = over 0.2 and 3.5 SD of the protein, either way, in both replicates (recomputed)
YWHAB = YWHAB (UniProt P31946)
How it was run: (§1)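 Quantification of soluble protein used TMTpro 16plex LC-MS/MS, with channel sums equalised. Samples were the supernatant after 21,000xg for 90 min of pooled aliquots from K562 cells (2×10^6 cells/mL) treated with 10 μM compound for 30 min, heated for 3 min over 48°C-58°C, and extracted in PBS with 0.5% NP-40 at 4°C. Values, from duplicates, describe thermal stability against control samples on a log2 fold-change scale.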

YWHAQ = YWHAQ (UniProt P27348)
How it was run: as §1

YWHAZ [1] = biological target: YWHAZ (UniProt E7ESK7)
How it was run: as §1

YWHAZ [2] = biological target: YWHAZ (UniProt P63104)
How it was run: as §1

YY1 = YY1 (UniProt P25490)
How it was run: as §1

ZADH2 = ZADH2 (UniProt Q8N4Q0)
How it was run: as §1

ZBTB21 = ZBTB21 (UniProt Q9ULJ3)
How it was run: as §1

ZC3H18 = ZC3H18 (UniProt Q86VM9)
How it was run: as §1

ZC3H8 = ZC3H8 (UniProt Q8N5P1)
How it was run: as §1

ZC3HC1 = ZC3HC1 (UniProt Q86WB0)
How it was run: as §1

ZCCHC9 = ZCCHC9 (UniProt Q8N567)
How it was run: as §1

ZDHHC17 = ZDHHC17 (UniProt Q8IUH5)
How it was run: as §1

ZDHHC20 = ZDHHC20 (UniProt Q5W0Z9)
How it was run: as §1

ZDHHC5 = ZDHHC5 (UniProt Q9C0B5)
How it was run: as §1

ZDHHC6 = ZDHHC6 (UniProt Q9H6R6)
How it was run: as §1

ZDHHC7 isoform 2 = ZDHHC7 isoform 2 (UniProt Q9NXF8)
How it was run: as §1

ZBTB43 = ZBTB43 (UniProt O43298)
How it was run: as §1

ZDHHC8 isoform 3 = ZDHHC8 isoform 3 (UniProt Q9ULC8)
How it was run: as §1

Chain of ZC3H8 (Q8N5P1 whole entry, looked up): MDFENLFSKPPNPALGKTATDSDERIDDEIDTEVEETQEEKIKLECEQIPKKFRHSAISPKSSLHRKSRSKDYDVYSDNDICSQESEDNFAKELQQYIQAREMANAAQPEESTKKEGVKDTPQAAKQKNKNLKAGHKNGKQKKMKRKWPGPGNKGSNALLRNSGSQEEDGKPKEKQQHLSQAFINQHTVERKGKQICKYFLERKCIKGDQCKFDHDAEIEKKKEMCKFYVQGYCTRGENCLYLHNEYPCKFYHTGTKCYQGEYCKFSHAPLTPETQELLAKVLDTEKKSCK
Chain of ZDHHC20 (Q5W0Z9 whole entry, looked up): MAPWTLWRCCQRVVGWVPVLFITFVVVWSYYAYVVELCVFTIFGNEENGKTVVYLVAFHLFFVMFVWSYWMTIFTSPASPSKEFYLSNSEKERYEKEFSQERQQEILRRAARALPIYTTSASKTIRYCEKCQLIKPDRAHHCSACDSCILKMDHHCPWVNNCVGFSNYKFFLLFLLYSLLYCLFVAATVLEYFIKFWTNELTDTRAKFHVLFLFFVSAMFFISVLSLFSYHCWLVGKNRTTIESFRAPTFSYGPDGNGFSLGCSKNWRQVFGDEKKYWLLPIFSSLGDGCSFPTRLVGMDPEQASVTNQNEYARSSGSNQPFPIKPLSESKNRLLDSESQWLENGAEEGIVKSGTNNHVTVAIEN
Chain of ZDHHC6 (Q9H6R6 whole entry, looked up): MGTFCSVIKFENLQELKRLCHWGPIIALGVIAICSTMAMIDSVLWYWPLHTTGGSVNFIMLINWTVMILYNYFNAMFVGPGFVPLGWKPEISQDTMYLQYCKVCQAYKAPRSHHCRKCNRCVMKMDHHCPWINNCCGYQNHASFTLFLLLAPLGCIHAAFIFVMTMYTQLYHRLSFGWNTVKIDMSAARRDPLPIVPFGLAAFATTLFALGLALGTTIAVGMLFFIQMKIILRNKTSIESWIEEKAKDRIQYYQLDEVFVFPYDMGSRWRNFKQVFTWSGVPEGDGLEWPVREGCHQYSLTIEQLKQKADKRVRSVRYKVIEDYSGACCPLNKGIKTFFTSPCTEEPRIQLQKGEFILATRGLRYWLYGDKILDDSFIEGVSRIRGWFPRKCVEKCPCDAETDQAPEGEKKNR
Chain of ZBTB21 (Q9ULJ3 whole entry, looked up): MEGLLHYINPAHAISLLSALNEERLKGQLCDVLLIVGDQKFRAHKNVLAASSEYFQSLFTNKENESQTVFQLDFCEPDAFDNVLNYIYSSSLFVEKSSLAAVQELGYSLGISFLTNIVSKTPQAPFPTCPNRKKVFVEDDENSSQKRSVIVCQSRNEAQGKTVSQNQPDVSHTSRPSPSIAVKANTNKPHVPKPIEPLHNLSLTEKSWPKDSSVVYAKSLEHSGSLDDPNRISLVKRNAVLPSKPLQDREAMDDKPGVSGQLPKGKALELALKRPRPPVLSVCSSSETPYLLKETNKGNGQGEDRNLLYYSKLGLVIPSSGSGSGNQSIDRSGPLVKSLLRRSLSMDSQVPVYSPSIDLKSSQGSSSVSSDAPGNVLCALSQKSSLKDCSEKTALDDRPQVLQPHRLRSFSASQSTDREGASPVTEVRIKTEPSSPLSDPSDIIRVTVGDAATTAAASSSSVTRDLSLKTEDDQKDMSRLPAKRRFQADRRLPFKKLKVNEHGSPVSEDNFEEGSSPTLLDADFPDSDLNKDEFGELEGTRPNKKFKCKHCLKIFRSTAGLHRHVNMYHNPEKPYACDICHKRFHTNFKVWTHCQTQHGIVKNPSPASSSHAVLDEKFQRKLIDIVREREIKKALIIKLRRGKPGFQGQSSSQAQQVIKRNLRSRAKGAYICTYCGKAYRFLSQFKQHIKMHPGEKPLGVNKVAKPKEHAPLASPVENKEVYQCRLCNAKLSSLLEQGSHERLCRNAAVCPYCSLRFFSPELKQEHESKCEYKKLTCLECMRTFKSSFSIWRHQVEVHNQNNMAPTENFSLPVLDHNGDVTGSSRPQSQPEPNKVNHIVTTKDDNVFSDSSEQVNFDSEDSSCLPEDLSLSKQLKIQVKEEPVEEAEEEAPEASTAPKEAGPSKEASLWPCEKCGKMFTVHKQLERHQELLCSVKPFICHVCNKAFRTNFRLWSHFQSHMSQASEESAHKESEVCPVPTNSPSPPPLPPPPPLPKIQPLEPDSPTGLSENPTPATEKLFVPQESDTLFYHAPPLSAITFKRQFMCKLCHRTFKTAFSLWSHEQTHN
Chain of YWHAZ (UniProt P63104) (P63104 whole entry, looked up): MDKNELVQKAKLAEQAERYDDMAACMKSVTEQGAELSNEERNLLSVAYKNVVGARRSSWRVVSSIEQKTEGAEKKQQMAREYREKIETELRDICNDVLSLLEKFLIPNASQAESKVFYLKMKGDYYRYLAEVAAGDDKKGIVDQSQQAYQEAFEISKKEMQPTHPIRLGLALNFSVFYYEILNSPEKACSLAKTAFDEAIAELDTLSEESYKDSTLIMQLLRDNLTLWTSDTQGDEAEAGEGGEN
Chain of ZDHHC17 (Q8IUH5 whole entry, looked up): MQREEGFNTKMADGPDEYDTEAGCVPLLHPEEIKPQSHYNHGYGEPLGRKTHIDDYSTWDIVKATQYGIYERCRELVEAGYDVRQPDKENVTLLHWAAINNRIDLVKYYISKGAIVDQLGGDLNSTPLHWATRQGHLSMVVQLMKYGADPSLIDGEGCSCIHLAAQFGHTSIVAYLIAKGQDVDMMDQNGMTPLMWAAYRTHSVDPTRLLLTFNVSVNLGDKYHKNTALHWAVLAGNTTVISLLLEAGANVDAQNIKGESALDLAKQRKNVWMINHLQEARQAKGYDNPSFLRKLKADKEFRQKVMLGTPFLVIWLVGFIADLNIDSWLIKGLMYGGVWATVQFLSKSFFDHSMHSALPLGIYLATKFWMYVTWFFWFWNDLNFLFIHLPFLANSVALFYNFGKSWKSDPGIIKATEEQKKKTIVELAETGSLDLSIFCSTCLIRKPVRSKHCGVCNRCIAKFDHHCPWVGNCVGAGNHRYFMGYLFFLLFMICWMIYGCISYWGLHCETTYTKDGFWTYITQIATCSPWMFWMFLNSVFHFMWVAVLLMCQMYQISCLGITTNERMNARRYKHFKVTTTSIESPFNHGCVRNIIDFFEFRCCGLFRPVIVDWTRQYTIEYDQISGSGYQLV
Chain of ZC3HC1 (Q86WB0 whole entry, looked up): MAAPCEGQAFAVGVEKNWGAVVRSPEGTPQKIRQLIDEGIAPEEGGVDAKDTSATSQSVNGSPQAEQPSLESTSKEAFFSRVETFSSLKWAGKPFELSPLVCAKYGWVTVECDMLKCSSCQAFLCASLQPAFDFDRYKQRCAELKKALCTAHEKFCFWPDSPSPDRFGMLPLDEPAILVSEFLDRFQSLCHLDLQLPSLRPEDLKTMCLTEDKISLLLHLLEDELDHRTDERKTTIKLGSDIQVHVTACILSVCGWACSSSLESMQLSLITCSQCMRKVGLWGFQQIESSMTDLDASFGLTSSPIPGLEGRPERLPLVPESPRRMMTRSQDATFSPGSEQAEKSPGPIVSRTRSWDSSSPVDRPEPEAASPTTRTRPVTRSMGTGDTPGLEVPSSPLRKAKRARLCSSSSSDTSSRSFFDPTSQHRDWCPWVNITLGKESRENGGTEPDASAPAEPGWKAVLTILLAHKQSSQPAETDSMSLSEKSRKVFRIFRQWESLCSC
Chain of ZADH2 (Q8N4Q0 whole entry, looked up): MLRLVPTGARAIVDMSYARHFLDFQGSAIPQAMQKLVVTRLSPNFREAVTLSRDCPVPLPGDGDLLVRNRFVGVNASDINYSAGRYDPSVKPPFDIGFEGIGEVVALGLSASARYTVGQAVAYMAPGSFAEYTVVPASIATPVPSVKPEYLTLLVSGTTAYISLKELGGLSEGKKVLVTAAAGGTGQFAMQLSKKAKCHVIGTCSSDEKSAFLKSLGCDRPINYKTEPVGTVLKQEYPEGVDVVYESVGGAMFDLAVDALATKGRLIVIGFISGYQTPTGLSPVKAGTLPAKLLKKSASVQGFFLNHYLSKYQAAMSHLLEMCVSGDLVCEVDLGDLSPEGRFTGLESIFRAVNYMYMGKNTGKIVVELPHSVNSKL
Chain of ZC3H18 (Q86VM9 whole entry, looked up): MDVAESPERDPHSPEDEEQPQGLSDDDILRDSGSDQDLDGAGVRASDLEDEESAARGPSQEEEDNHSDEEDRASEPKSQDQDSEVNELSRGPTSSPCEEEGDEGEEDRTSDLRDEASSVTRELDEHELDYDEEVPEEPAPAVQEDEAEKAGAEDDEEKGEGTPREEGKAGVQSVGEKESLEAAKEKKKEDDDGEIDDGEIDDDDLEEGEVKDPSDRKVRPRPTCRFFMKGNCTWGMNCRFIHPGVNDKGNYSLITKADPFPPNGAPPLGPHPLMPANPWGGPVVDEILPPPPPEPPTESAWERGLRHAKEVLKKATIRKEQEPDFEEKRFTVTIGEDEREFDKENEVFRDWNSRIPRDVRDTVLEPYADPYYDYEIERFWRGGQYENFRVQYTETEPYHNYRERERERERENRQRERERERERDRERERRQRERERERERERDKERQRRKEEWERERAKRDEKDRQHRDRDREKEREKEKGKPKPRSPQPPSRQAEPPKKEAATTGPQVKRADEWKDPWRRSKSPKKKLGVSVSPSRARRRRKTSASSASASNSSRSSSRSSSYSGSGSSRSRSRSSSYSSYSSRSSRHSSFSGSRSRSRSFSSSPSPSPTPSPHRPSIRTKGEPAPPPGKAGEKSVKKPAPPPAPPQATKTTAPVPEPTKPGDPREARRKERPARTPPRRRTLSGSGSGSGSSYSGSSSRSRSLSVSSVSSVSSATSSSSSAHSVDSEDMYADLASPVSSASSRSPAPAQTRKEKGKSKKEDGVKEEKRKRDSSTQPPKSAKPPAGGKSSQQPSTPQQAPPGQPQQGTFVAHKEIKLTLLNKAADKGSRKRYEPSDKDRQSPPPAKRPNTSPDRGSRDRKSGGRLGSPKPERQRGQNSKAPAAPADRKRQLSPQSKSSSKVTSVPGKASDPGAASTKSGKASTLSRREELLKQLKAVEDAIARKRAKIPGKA

Compound	log2 fold change (YWHAB)	log2 fold change (YWHAQ)	log2 fold change (YWHAZ [1])	log2 fold change (YWHAZ [2])	log2 fold change (YY1)	log2 fold change (ZADH2)	log2 fold change (ZBTB21)	log2 fold change (ZC3H18)	log2 fold change (ZC3H8)	log2 fold change (ZC3HC1)	log2 fold change (ZCCHC9)	log2 fold change (ZDHHC17)	log2 fold change (ZDHHC20)	log2 fold change (ZDHHC5)	log2 fold change (ZDHHC6)	log2 fold change (ZDHHC7 isoform 2)	log2 fold change (ZBTB43)	log2 fold change (ZDHHC8 isoform 3)
CS(=O)(=O)CCNCc1ccc(-c2ccc3ncnc(Nc4ccc(OCc5cccc(F)c5)c(Cl)c4)c3c2)o1 [lapatinib]	-0.016	0.219	-0.051	0.197	-0.023	-0.049	0.032	0.111	0	0	0.028	-0.022	0.063	-0.072	-0.031	0.034	–	–
Cc1cccc(-c2[nH]c(C(C)(C)C)nc2-c2ccc3nccnc3c2)n1	0.021	0.05	-0.064	0.009	0.039	-0.004	-0.03	-0.029	-0.176	0.119	-0.133	-0.095	-0.007	-0.013	–	0.335	-0.04	-0.03
NC(=O)c1cnc(N[C@@H]2CCCC[C@@H]2N)nc1Nc1cccc(-n2nccn2)c1	-0.05	0.172	-0.186	0.108	-0.037	-0.025	-0.044	-0.221	0.08	-0.054	0.049	-0.003	-0.001	-0.01	–	-0.064	0.092	–
CC[C@@H]1C(=O)N(C)c2cnc(Nc3ccc(C(=O)NC4CCN(C)CC4)cc3OC)nc2N1C1CCCC1	-0.055	-0.141	0.1	-0.083	-0.149	0.153	–	-0.008	0.181	-0.163	0.246	-0.009	0.031	0.035	-0.114	0.083	-0.061	–
O=C1c2ccccc2-c2n[nH]c3cccc1c23	0.001	0.089	0.008	0.045	-0.07	0.03	0.006	-0.211	-0.001	-0.032	-0.009	-0.021	-0.044	-0.054	–	0.01	-0.161	–
CNCc1ccc(-c2[nH]c3cc(F)cc4c3c2CCNC4=O)cc1 [rucaparib]	-0.078	-0.016	-0.057	-0.041	-0.05	-0.071	–	0.029	0.19	-0.047	0.4	-0.034	0.115	0.086	0.176	-0.067	-0.272	–
Cn1c2cc(S(C)=O)sc2c2cnn(Cc3cccc(N)c3)c(=O)c21 (stereo not given)	-0.068	-0.167	0.101	-0.115	0.045	-0.013	0.049	0.135	0.127	-0.135	–	-0.027	0.084	-0.049	–	0.02	0.017	0.121
C[C@H](Nc1ncnc2nc[nH]c12)c1cc2cccc(Cl)c2c(=O)n1-c1ccccc1 [duvelisib]	0.056	-0.144	0.171	-0.084	-0.007	0.033	0.081	0.019	-0.126	-0.002	–	0.036	0.04	-0.044	–	0.082	0.027	-0.038
CN1CCN(CCOc2cc(OC3CCOCC3)c3c(Nc4c(Cl)ccc5c4OCO5)ncnc3c2)CC1 [saracatinib]	0.014	0.234	-0.076	0.064	0.047	0.005	-0.149	-0.072	0.088	0.024	–	-0.009	-0.045	0.034	–	0.034	-0.147	0.188
COc1ccc(Cn2ccc3ccc(C(=O)NO)cc32)cc1	-0.028	0.3	0.006	-0.002	0.069	0.008	0.026	-0.009	-0.128	0.13	-0.05	0.137	-0.034	-0.01	–	-0.022	0.094	0.07
COc1cc2nc(-c3cc(F)ccc3O)nc(N[C@@H]3CNC[C@H]3C(C)(C)O)c2cc1OC	-0.062	-0.148	0.028	-0.163	-0.268 (active)	0.045	0.022	-0.066	0.05	0.013	-0.006	0.029	-0.086	0.117	0.018	-0.012	–	–
CC(=O)c1cnc2ccc(-c3cc(Cl)c(O)c(Cl)c3)nc2c1N[C@H]1CC[C@H](CN(C)C)CC1	-0.019	0.118	-0.081	0.06	-0.084	-0.131	-0.42 (active)	-0.155	0.006	-0.165	0.143	-0.007	0.026	-0.049	–	-0.017	0.008	–
CC[C@@H]1C(=O)N(C)c2cnc(Nc3ccc(C(=O)N[C@H]4CC[C@H](N5CCN(CC6CC6)CC5)CC4)cc3OC)nc2N1C(C)C [volasertib]	0.024	-0.073	-0.173	-0.016	-0.44 (active)	0.754 (active)	-0.063	-0.085	0.207	-0.579 (active)	0.226	-0.095	0.011	0.093	-0.094	-0.059	–	–
Cc1ccc(NC(=O)c2cccc(N(C)C)c2)cc1NC(=O)c1ccc(O)cc1	-0.008	-0.023	0.082	0.011	-0.012	-0.047	0.101	-0.02	0.03	-0.209	0.062	0.01	0.085	-0.007	–	0.014	0.141	–
Cc1ccc(-n2nc(C(C)(C)C)cc2NC(=O)Nc2ccc(OCCN3CCOCC3)c3ccccc23)cc1 [doramapimod]	0.022	-0.12	0	0.013	-0.037	-0.013	0.069	0.052	0.038	-0.056	0.169	0.264 (active)	-0.025	0.027	–	0.113	-0.029	0.359
Cn1cc(-c2ccc3nnc(C(F)(F)c4ccc5ncccc5c4)n3n2)cn1	-0.037	-0.066	-0.007	-0.045	-0.056	0.107	-0.009	0.008	-0.056	0.038	-0.081	-0.029	0.048	-0.009	–	0.091	-0.054	–
Cc1cc(SCc2sc(-c3ccc(C(F)(F)F)cc3)nc2C)ccc1OCC(=O)O	0.005	0.119	-0.02	0.012	0.002	-0.027	0.043	-0.034	-0.039	0.199	–	-0.04	-0.249	-0.03	–	-0.075	0.041	0.031
